Results taken from PubChem BioAssay (EPA / NIEHS).
Active and inactive are the calls of the source. Rule for the calls: active = hit-call score of the fitted dose curve at least 0.9, where 1 is the maximum; inactive = score below 0.9.

Columns and labels:
[1] = molecular target: Transcription factor E2F1 (Homo sapiens) (UniProt Q01094); assay: ATG_E2F_CIS: Attagene CIS-FACTORIAL HepG2 Assay for human E2F Transcription Factor 1 (AID 2282935); details: HepG2 Attagene cis-reporter, E2F reporter RNA transcripts; actives raise or lower the signal
Chain of Transcription factor E2F1 (Homo sapiens) (Q01094 whole entry, looked up): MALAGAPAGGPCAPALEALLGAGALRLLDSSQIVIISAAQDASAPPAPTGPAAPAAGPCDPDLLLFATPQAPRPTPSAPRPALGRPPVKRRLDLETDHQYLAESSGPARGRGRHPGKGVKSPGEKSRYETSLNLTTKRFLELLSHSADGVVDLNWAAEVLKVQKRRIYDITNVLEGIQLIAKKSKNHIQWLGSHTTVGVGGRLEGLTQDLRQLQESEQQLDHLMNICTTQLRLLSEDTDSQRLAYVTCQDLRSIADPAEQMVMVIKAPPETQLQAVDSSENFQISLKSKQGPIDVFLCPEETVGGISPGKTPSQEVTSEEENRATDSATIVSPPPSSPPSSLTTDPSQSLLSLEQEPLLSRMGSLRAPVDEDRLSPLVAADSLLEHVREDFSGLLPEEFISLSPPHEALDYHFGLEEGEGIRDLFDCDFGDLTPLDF
In short: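 Gain or loss of reporter transcript, fitted against DMSO, reflects E2F1-driven transcription. Transiently transfected HepG2 dosed 24 h before RNA isolation. Quantified by fluorescent RT-PCR products separated by capillary electrophoresis.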

[2] = ATG_E_Box_CIS: Attagene CIS-FACTORIAL HepG2 Assay for human Enhancer Box (E-box) (AID 2282936); details: HepG2 E-box cis-reporter transcription, actives raise or lower the signal
In short: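 E-box-driven reporter transcripts measured in transiently transfected HepG2 after 24 h exposure: RNA reverse-transcribed, PCR-amplified, fluorescently labelled, digested and resolved by capillary electrophoresis. Gain or loss relative to DMSO.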

[3] = ATG_M_61_CIS: Attagene CIS-FACTORIAL HepG2 Assay for M61 Transcription Factor (Internal Marker) (AID 2282937); details: HepG2 Attagene CIS-FACTORIAL M61 internal marker reporter; actives raise or lower the signal
In short: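 HepG2 cells transiently transfected with multiplexed cis-promoter reporter units reporting endogenous transcription factor activity, measured 24 h after dosing. Reporter mRNA quantified by RT-PCR and capillary electrophoresis; bidirectional fit against DMSO baseline.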

[4] = ATG_EGR_CIS: Attagene CIS-FACTORIAL HepG2 Assay for human Early Growth Response 1 (EGR1) (AID 2282938); details: HepG2 Attagene CIS-FACTORIAL EGR reporter mRNA; actives raise or lower the signal
In short: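 HepG2 cells transiently transfected with cis-element-driven multiplexed reporter units, dosed for 24 h. EGR1-element reporter mRNA quantified by RT-PCR, 6-FAM labelling, HpaI digestion and capillary electrophoresis; bidirectional fit versus DMSO.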

[5] = ATG_M_19_CIS: Attagene CIS-FACTORIAL HepG2 Assay for M19 Transcription Factor (Internal Marker) (AID 2282939); details: HepG2 Attagene CIS-FACTORIAL M19 internal marker reporter; actives raise or lower the signal
In short: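 HepG2 cells transiently transfected with cis-regulated multiple reporter transcription units were dosed for 24 h; reporter mRNA was quantified by RT-PCR, 6-FAM primer-extension labelling, HpaI digestion and capillary electrophoresis, with bidirectional fitting against DMSO baseline.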

[6] = ATG_ERE_CIS: Attagene CIS-FACTORIAL HepG2 Assay for Estrogen Response Element (ERE) (AID 2282940); details: HepG2 ERE cis-reporter, Attagene RNA transcript; actives raise or lower the signal
In short: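 HepG2 cells transiently transfected with cis-promoter-driven multiplexed reporter transcription units report endogenous TF activity. After 24 h compound exposure, reporter mRNA is quantified by RT-PCR with capillary electrophoresis fluorescence; bidirectional fitting versus DMSO baseline.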

[7] = ATG_Ets_CIS: Attagene CIS-FACTORIAL HepG2 Assay for human Erythroblast Transformation Specific (ETS) (AID 2282941); details: HepG2 ETS cis-reporter transcription, actives raise or lower the signal
In short: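 Endogenous transcription factor activity read as reporter mRNA via RT-PCR and capillary electrophoresis, with gain or loss fitted bidirectionally against DMSO. Human HepG2 liver cells, transiently transfected CIS reporter constructs, 24 h exposure.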

[8] = molecular target: Hepatocyte nuclear factor 3-beta (Homo sapiens) (UniProt Q9Y261); assay: ATG_FoxA2_CIS: Attagene CIS-FACTORIAL HepG2 Assay for human Forkhead box A2 (FOXA2) (AID 2282942); details: HepG2 cis-reporter transcription factor activity, 24 h; actives raise or lower the signal
Chain of Hepatocyte nuclear factor 3-beta (Homo sapiens) (Q9Y261 whole entry, looked up): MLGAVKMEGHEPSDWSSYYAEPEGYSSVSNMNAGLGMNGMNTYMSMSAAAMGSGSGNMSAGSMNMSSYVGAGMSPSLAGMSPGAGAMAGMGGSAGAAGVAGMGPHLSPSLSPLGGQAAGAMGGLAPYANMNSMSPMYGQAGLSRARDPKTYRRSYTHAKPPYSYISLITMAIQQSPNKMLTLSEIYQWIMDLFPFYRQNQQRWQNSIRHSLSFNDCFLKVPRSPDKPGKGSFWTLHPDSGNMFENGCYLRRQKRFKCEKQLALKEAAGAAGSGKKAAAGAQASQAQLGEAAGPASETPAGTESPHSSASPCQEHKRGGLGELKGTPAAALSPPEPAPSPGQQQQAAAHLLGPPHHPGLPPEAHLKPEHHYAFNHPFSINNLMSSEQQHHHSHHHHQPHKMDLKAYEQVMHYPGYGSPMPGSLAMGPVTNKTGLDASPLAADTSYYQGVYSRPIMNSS
In short: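 HepG2 transiently transfected with a multiplexed cis-promoter reporter library read endogenous FOXA2 activity. After 24 h compound exposure, reporter mRNA was quantified by RT-PCR, HpaI digestion and capillary electrophoresis. Bidirectional fit against DMSO.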

[9] = ATG_FoxO_CIS: Attagene CIS-FACTORIAL HepG2 Assay for human Forkhead box O (FoxO) (AID 2282943); details: HepG2 Attagene cis-reporter, FoxO element, mRNA; actives raise or lower the signal
In short: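 Human hepatoma HepG2 cells carry transiently introduced reporter transcription units controlled by cis promoter elements. Chemical treatment lasted 24 h, and mRNA signal was compared with DMSO.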

[10] = ATG_GATA_CIS: Attagene CIS-FACTORIAL HepG2 Assay for human GATA Binding Protein (AID 2282944); details: HepG2 GATA cis-element reporter, Attagene multiplex mRNA; actives raise or lower the signal
In short: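 HepG2 cells transiently transfected with multiplexed cis-element reporter units reflecting endogenous transcription factor activity; reporter mRNA measured after 24 h dosing by RT-PCR, 6-FAM labeling, HpaI digestion and capillary electrophoresis. Bidirectional fitting versus DMSO baseline.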

[11] = ATG_GLI_CIS: Attagene CIS-FACTORIAL HepG2 Assay for human Zinc Finger Protein GLI1 (AID 2282945); details: HepG2, Attagene cis-factorial reporter mRNA, GLI element; actives raise or lower the signal
In short: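 Bidirectional curve fits relative to DMSO, using reporter mRNA levels from RT-PCR plus capillary electrophoresis. Cells were HepG2 transiently carrying cis-regulated reporter constructs, harvested 24 h after dosing.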

[12] = ATG_GRE_CIS: Attagene CIS-FACTORIAL HepG2 Assay for human Glucocorticoid Response Elements (GRE) (AID 2282947); details: HepG2 GRE cis-reporter, Attagene multiplex mRNA; actives raise or lower the signal
In short: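 Reporter transcripts read by RT-PCR with capillary electrophoresis fluorescence after a 24 h chemical exposure of HepG2 cells transiently transfected with multiple cis-element reporter units. Gain or loss fitted against DMSO.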

[13] = ATG_ISRE_CIS: Attagene CIS-FACTORIAL HepG2 Assay for human Interferon Regulatory Factor 1 (IRF1) binding to an Interferon-Stimulated Response Element (ISRE) (AID 2282948); details: HepG2 ISRE cis-reporter (Attagene), mRNA transcription readout; actives raise or lower the signal
In short: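 Endogenous transcription factor activity read as reporter transcript abundance via RT-PCR and capillary electrophoresis. HepG2 cells transiently transfected, 24 h chemical exposure. Gain or loss fitted against DMSO baseline.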

[14] = ATG_M_32_CIS: Attagene CIS-FACTORIAL HepG2 Assay for M32 Transcription Factor (Internal Marker) (AID 2282949); details: HepG2 Attagene cis-factorial M32 reporter, mRNA; actives raise or lower the signal;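 note: background control marker of the multiplexed CIS panel rather than a real target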
In short: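 HepG2 transfectants (cis-regulated reporter transcription units) dosed 24 h. Reporter mRNA by RT-PCR plus CE, analysed as gain or loss relative to DMSO.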

[15] = molecular target: Hypoxia-inducible factor 1-alpha (Homo sapiens) (UniProt Q16665); assay: ATG_HIF1a_CIS: Attagene CIS-FACTORIAL HepG2 Assay for human Hypoxia Inducible Factor 1 (HIF1A) (AID 2282951); details: HepG2 Attagene cis-factorial HIF1a reporter transcription; actives raise or lower the signal
Chain of Hypoxia-inducible factor 1-alpha (Homo sapiens) (Q16665 whole entry, looked up): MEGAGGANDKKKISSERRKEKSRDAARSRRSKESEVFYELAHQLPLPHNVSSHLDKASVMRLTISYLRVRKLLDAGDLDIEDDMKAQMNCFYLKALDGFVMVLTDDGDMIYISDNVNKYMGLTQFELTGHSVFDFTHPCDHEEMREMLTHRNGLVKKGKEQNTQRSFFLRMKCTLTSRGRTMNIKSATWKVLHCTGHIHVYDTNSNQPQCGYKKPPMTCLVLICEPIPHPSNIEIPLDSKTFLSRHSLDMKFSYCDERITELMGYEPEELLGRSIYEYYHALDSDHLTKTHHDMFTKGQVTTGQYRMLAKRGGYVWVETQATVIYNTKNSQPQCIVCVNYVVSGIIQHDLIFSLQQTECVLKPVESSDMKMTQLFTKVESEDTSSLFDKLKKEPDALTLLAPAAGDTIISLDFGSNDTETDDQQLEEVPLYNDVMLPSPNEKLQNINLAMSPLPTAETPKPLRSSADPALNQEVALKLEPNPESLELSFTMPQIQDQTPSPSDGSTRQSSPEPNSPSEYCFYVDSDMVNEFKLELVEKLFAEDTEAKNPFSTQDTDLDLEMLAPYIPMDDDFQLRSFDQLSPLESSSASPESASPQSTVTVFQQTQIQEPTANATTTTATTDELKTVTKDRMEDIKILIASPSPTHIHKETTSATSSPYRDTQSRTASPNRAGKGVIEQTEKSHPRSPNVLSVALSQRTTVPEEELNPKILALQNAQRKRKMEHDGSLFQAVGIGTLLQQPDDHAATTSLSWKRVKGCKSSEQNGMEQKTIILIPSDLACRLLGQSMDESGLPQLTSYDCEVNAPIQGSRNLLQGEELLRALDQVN
In short: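 HepG2 cells transiently transfected with multiple cis-regulated reporter transcription units measure endogenous transcription factor activity. After 24 h exposure, reporter mRNA is quantified by RT-PCR with 6-FAM labelling, HpaI digestion and capillary electrophoresis. Bidirectional fitting against DMSO.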

[16] = molecular target: Hepatocyte nuclear factor 6 (Homo sapiens) (UniProt Q9UBC0); assay: ATG_HNF6_CIS: Attagene CIS-FACTORIAL HepG2 Assay for human Hepatocyte Nuclear Factor 6 (HNF6) (AID 2282952); details: HepG2 Attagene cis-factorial HNF6 reporter transcription; actives raise or lower the signal
Chain of Hepatocyte nuclear factor 6 (Homo sapiens) (Q9UBC0 whole entry, looked up, the tested form may be a part): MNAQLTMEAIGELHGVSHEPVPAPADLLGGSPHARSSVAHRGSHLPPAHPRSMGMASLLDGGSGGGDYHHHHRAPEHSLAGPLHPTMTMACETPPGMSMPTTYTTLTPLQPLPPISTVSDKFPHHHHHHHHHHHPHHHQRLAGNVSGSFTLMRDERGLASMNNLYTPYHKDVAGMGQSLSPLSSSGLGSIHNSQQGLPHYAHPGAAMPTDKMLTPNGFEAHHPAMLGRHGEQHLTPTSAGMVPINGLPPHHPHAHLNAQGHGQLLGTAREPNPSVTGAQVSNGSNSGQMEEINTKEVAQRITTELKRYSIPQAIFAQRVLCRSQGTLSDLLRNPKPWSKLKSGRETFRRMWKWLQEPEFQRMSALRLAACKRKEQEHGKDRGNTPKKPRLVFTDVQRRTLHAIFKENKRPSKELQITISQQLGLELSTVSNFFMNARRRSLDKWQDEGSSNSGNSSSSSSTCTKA
In short: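 First, HepG2 cells were transfected with the multiplexed cis reporter library and dosed with chemical for 24 h. Next, RNA was reverse-transcribed, PCR-amplified and fluorescently labelled. Finally, HpaI-digested fragments were read by capillary electrophoresis.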

[17] = ATG_MRE_CIS: Attagene CIS-FACTORIAL HepG2 Assay for human Metal Responsive Element (MRE) (AID 2282954); details: HepG2 MRE cis-reporter transcription, Attagene multiplex; actives raise or lower the signal
In short: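 Endogenous MRE-dependent transcription read as reporter mRNA in transiently transfected human HepG2 cells at 24 h. RNA reverse-transcribed, PCR-amplified, labelled and resolved by capillary electrophoresis; gain or loss relative to DMSO.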

[18] = ATG_M_06_CIS: Attagene CIS-FACTORIAL HepG2 Assay for M06 Transcription Factor (Internal Marker) (AID 2282950); details: HepG2 Attagene CIS-FACTORIAL M06 internal marker reporter; actives raise or lower the signal
In short: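 HepG2 cells transiently transfected with cis-regulated multiple reporter transcription units were exposed to chemical for 24 h; reporter mRNA was quantified by RT-PCR, 6-FAM primer labelling, HpaI digestion and capillary electrophoresis, fitted bidirectionally against DMSO.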

[19] = molecular target: Heat shock factor protein 1 (Homo sapiens) (UniProt Q00613); assay: ATG_HSE_CIS: Attagene CIS-FACTORIAL HepG2 Assay for human Heat Shock Transcription Factor 1 (HSE) (AID 2282953); details: HepG2 HSE cis-reporter, Attagene RNA transcription; actives raise or lower the signal
Chain of Heat shock factor protein 1 (Homo sapiens) (Q00613 whole entry, looked up): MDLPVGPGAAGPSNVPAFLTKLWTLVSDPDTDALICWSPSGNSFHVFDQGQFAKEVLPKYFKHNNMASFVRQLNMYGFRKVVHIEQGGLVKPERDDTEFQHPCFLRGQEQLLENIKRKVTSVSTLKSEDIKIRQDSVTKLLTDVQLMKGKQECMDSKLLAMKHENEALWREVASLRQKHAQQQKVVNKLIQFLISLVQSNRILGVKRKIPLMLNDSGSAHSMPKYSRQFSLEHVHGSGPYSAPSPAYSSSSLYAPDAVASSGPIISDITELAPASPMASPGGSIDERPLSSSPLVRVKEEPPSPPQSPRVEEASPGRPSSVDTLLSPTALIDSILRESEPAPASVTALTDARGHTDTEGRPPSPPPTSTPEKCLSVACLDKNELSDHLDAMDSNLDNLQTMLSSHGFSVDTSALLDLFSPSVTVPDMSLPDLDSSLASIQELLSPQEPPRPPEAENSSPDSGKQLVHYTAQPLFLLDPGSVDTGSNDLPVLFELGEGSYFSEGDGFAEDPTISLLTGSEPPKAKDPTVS
In short: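 HepG2 cells transiently transfected with multiple reporter transcription units under cis-regulatory promoter control, measuring endogenous transcription factor activity. After 24 h chemical exposure, reporter mRNA quantified by RT-PCR, fluorescent labelling, HpaI digestion and capillary electrophoresis; bidirectional fit versus DMSO.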

Measured: AC50

O=C(O)c1cc2ccccc2cc1O
not listed: [18] | [19]
inactive: all other assays above

O=C(OCc1ccccc1)c1ccccc1O
active: [6] 76.3 µM
not listed: [15]
inactive: all other assays above

C=C(C)C(N)=O
not listed: [12]
inactive: all other assays above

CC(C)(CO)CO
not listed: [14]
inactive: all other assays above

CCCCC1CCCCC(=O)O1 (stereo not drawn)
not listed: [19]
inactive: all other assays above

O=C(O)c1ccccc1O
not listed: [12] | [17]
inactive: all other assays above

CC(=O)OC/C=C(C)/C=C/C=C(C)/C=C/C1=C(C)CCCC1(C)C
active: [4] 122 µM | [11] 159 µM | [13] 72.8 µM | [19] 155 µM | [17] 100 µM
not listed: [12]
inactive: all other assays above

Cc1cccc(O)c1
not listed: [14] | [18]
inactive: all other assays above

O=C(O)C1=NN(c2ccc(S(=O)(=O)O)cc2)C(=O)C1
not listed: [13]
inactive: all other assays above

OC[C@@H](O)[C@H](O)[C@@H](O)[C@@H](O)CO
active: [6] 30.1 µM
not listed: [12]
inactive: all other assays above

CC(C)C(=O)c1ccccc1
active: [6] 0.5 µM
not listed: [12]
inactive: all other assays above

Nc1ccc(O)c(N)c1
not listed: [15] | [19]
inactive: all other assays above

Cc1cc(O)c2c(c1)C(=O)c1cc(O)cc(O)c1C2=O
active: [6] 0.602 µM | [7] 19.3 µM | [9] 26.2 µM | [12] 18.5 µM | [13] 36.2 µM | [17] 18.9 µM
not listed: [14] | [18] | [19]
inactive: all other assays above

O=C(C=Cc1ccccc1)OCCCc1ccccc1
active: [6] 29.7 µM
not listed: [15]
inactive: all other assays above

CCOC(=O)C(=O)OCC
inactive: all assays above

CCCCCC1C(=O)CCC1CC(=O)OC (stereo not drawn)
not listed: [12] | [19]
inactive: all other assays above

Cc1ccc(C(C)(C)O)cc1
not listed: [18]
inactive: all other assays above

CCOC(=O)CCCCCCCCC(=O)OCC
not listed: [12]
inactive: all other assays above

CC(C)COC(=O)c1ccccc1
not listed: [19]
inactive: all other assays above

N#CCCCC(C#N)CCC#N (stereo not drawn)
not listed: [12] | [17]
inactive: all other assays above

CC/C=C\C#N
not listed: [18]
inactive: all other assays above

Cc1ccncc1
not listed: [15]
inactive: all other assays above

C1COCO1
not listed: [13]
inactive: all other assays above

CC/C=C\CCOC(C)OCC (stereo not drawn)
not listed: [14]
inactive: all other assays above

CC(C)CCCC(C)(C)O
not listed: [12] | [19]
inactive: all other assays above

CCCCCCC(C)O (stereo not drawn)
not listed: [12]
inactive: all other assays above

CCCCCCCCCCCCS
not listed: [12]
inactive: all other assays above

O=c1cc(-c2ccc(O)cc2)oc2cc(O)cc(O)c12
active: [4] 10.1 µM | [6] 1.18 µM | [7] 17.5 µM | [13] 31 µM | [19] 24.9 µM | [17] 41.1 µM
not listed: [12] | [15]
inactive: all other assays above

CN(C)C
not listed: [12]
inactive: all other assays above

CCOC(=O)CC(C)C
not listed: [12]
inactive: all other assays above

Cc1cc(O)c(C)c(C)c1O
active: [2] 37.6 µM
not listed: [12]
inactive: all other assays above

CC(C)(O)C(=O)c1ccc(OCCO)cc1
not listed: [12] | [17]
inactive: all other assays above

CCCCCCCCCOS(=O)(=O)O
active: [6] 5.14 µM
not listed: [12] | [15]
inactive: all other assays above
